ELG1 genotox – genotoxicity induction in ELG1-luciferase HEK293T cells | Potency, µM (series often up to 46 µM), most hits filed as activators | 330,000 compounds, 1.3% hits | HEK293T ELG1-luciferase reporter, luminescence, 16 h; note: nearly all actives have a fitted effect of over 60% in size
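Cells (2,000/well) expressing the ELG1-luciferase fusion are dosed by pin tool and kept 16 hr at 37 °C, 5% CO2. Signal comes from ONE-Glo luciferase reagent after 30 min at room temperature.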
NPC1 promoter act – activates the NPC1 promoter; AID 485313; 320,000 compounds, 2.4% hits; Potency, µM (doses to about 9.22 µM), actives largely listed as activators; Huh7 NPC1 promoter luciferase reporter, 24 h; note: nearly all actives have a fitted effect of over 60% in size
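Readout is luciferase luminescence, reflecting NPC1 promoter activation in stably transfected Huh7 cells after 24 h compound exposure at 37 °C in reduced-serum medium with 10% FBS.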
SMN2 splice up – increases expression of the SMN2 splice variant. HEK293 SMN2-luciferase splicing reporter, luminescence, 30-36 h. Potency, µM (doses to about 46.1 µM), most hits filed as activators. 210,000 compounds, 2.8% hits; note: nearly all actives have a fitted effect of over 55% in size
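HEK293 cells carry an SMN2 minigene-luciferase reporter in which exon 7 inclusion puts luciferase in frame. Cells were seeded at 2000 cells/well, attached for 10-12 hours, then exposed to compounds for 30-36 hours at 37C before ONE-Glo luminescence.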
FLuc modulator – counter-screen for miR-21 project: firefly luciferase inhibitors or activators; 360,000 compounds, 6.9% hits; Potency, µM (series often up to 57.5 µM), most hits filed as inhibitors; purified FLuc, Km substrates, luminescence inhibition; note: nearly all actives have a fitted effect of over 55% in size
Target sequence (P08659 whole entry, looked up): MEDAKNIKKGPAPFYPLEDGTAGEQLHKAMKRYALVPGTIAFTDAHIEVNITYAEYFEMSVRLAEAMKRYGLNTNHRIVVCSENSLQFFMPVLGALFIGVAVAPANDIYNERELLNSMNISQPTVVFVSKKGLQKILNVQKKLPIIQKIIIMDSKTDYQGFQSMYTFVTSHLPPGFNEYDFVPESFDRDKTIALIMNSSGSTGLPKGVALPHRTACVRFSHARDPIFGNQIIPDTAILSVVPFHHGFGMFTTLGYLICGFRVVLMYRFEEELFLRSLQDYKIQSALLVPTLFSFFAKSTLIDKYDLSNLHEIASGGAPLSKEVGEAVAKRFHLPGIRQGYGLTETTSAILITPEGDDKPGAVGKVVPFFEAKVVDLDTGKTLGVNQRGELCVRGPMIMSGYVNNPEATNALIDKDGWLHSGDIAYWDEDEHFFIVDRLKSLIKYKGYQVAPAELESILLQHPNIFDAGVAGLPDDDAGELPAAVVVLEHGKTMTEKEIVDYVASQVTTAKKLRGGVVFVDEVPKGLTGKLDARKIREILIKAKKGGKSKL
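Purified P. pyralis luciferase, 10 nM final, with Km-level 10 uM D-luciferin and 10 uM ATP in 50 mM Tris acetate pH 7.5, 10 mM Mg acetate, 0.01% Tween-20, 0.05% BSA; 6-point qHTS titration about 60 µM downward; luminescence read.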
Rab9 promoter act – Rab9 promoter activation. 320,000 compounds, 2.8% hits. Huh7 Rab9 promoter-luciferase reporter, luminescence, 24 h. Potency, µM (top dose mostly 9.22 µM), usual class: activators; note: nearly all actives have a fitted effect of over 60% in size
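Cell-based reporter: Huh7 stable for Rab9 promoter-driven luciferase, plated in reduced-serum medium with 10% FBS at 1500 cells/well, compound-treated 24 h at 37 °C, luminescence read after 10 min reagent.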
Of the large screens only hits and unclear results are named; the others gave an inactive call. The list is not random: actives were taken first. Their share in the collection is about 7.5%. Calls come from the whole dose curve; as a rule, active = well fitted curve in the direction sought with a large enough effect; inconclusive = small, poorly fitted or top-dose-only effect, or another doubt; inactive = no such curve, though single readings can be large; an effect the other way counts as inactive or inconclusive.

COc1ccccc1OCC(=O)Nc1ccc2c(c1)OCO2	NPC1 promoter act inconclusive, FLuc modulator 15µM (no result: SMN2 splice up)
Cc1cc(C(=O)NCC(=O)OCC(=O)N(C(C)C)C(C)C)ccc1[N+](=O)[O-]	SMN2 splice up 12.6µM
COc1ccc(/C=C/c2nnc(NC(=O)CSc3ccc(C)cc3)s2)cc1	NPC1 promoter act inconclusive, FLuc modulator inconclusive (no result: SMN2 splice up)
CC(=O)Nc1ccc(NC(=O)CSc2nnc(NC(=O)c3ccco3)s2)cc1	FLuc modulator 17µM (no result: SMN2 splice up)
O=C(Cc1cccs1)Nc1cccc(C(=O)Nc2ccco2)c1	SMN2 splice up inconclusive, FLuc modulator inconclusive
O=C(CSc1nc(-c2ccccc2)nc2ccc(F)cc12)Nc1cccc(C(=O)O)c1	FLuc modulator inconclusive (no result: SMN2 splice up)
COc1cccc(C(=O)OCC(=O)c2ccc(Br)s2)c1OC	FLuc modulator 8.5µM (no result: SMN2 splice up)
CCOc1ccccc1NC(=O)CSc1nnc2[nH]c(=O)cc(-c3ccccc3)n12	FLuc modulator 6µM (no result: ELG1 genotox, NPC1 promoter act, SMN2 splice up, Rab9 promoter act)
CN(C)c1cccc(C(=O)N/C=C/n2cnc3cc(C(F)(F)F)ccc32)c1	none (no result: SMN2 splice up)
Clc1ccc(-c2nnc(SCc3nc4ccccc4[nH]3)o2)c(Cl)c1	none
Cn1c(-c2ccccc2)c(/C=N/NC(=O)c2cccnc2)c2ccccc21	SMN2 splice up inconclusive, FLuc modulator 5.36µM
CNc1cc(CSc2ccc(Cl)cc2)nc(C)n1	NPC1 promoter act inconclusive, SMN2 splice up inconclusive, FLuc modulator 16.9µM, Rab9 promoter act 2.24µM
O=C(Nc1ccccc1)N1CCCC2CCCCC21 (configuration not stated)	ELG1 genotox 20.6µM, NPC1 promoter act inconclusive, SMN2 splice up 11.2µM, FLuc modulator 15.1µM, Rab9 promoter act 3.16µM
O=C(c1n[nH]c2ccccc12)N1CCN(S(=O)(=O)c2ccc(Cl)cc2)CC1	none (no result: SMN2 splice up)
Cc1ccc(CN2CC(C(=O)Nc3ccncc3)CC2=O)cc1 (configuration not stated)	none (no result: SMN2 splice up)
c1ccc(CCc2nc(-c3ccccn3)no2)cc1	ELG1 genotox inconclusive, NPC1 promoter act 3.2µM, SMN2 splice up 11µM, FLuc modulator 13µM, Rab9 promoter act 2.2µM
Cc1cc(=O)[nH]c(N/N=C/c2cc(C)n(-c3ccccc3)c2C)n1	ELG1 genotox 9.2µM, NPC1 promoter act 3.2µM, FLuc modulator 7.6µM, Rab9 promoter act inconclusive (no result: SMN2 splice up)
CCCC(=O)Nc1ccccc1-c1nnn(CC(=O)Nc2ccc(OCC)cc2)n1	none
CC(C)(C)c1ccc(C(=O)NCc2ccc(Cl)cc2)cc1	none
COc1ccc(NC(=O)Nc2cccc(C)n2)cc1	ELG1 genotox 11.6µM, NPC1 promoter act inconclusive, SMN2 splice up 11.2µM, FLuc modulator 8.49µM, Rab9 promoter act inconclusive
CCO[C@H]1OC(C(=O)Nc2ccccc2)=C[C@@H](C)[C@@H]1CCCO	none (no result: SMN2 splice up)
O=C1CC(Cc2ccccc2)C(=O)N1c1ncccn1 (configuration not stated)	ELG1 genotox 15µM, NPC1 promoter act 2.2µM, FLuc modulator 15µM, Rab9 promoter act inconclusive (no result: SMN2 splice up)
Cc1ccc(SCc2cn3c(C)csc3n2)cc1	ELG1 genotox 1.64µM, NPC1 promoter act 0.631µM, SMN2 splice up 8.91µM, FLuc modulator 2.13µM, Rab9 promoter act 0.631µM
CCn1ccc(C(=O)Nc2ccc3c(c2)CCC3)n1	ELG1 genotox inconclusive, NPC1 promoter act 1µM, FLuc modulator 3µM, Rab9 promoter act 1µM (no result: SMN2 splice up)
Cn1c(N)c(C(=O)COC(=O)CNC(=O)c2ccccc2F)c(=O)n(C)c1=O	none (no result: NPC1 promoter act, SMN2 splice up, FLuc modulator, Rab9 promoter act)
O=C(CCNc1ccccc1)c1ccc2c(c1)OCO2	ELG1 genotox inconclusive, NPC1 promoter act 2.2µM, FLuc modulator 4.8µM, Rab9 promoter act 2.5µM
Cc1nc(NC(N)=S)sc1C(=O)Nc1ccccc1	none
COc1cccc(CN2CC(C(=O)NCc3cccc(N4CCCC4)c3)CCC2=O)c1 (configuration not stated)	none (no result: SMN2 splice up)
CCN(C(=O)COC(=O)c1cc(-c2ccc3cc(OC)ccc3c2)nc2ccccc12)C1CCS(=O)(=O)C1 (configuration not stated)	NPC1 promoter act 0.89µM, SMN2 splice up inconclusive, FLuc modulator 0.85µM, Rab9 promoter act 0.35µM
COC(=O)Cn1cnc2c(nnn2Cc2ccc(Cl)cc2)c1=O	none
CCN(CC)S(=O)(=O)c1ccc(/C=C/C(=O)Nc2c(C)n(C)n(-c3ccccc3)c2=O)cc1	none
CCOC(=O)c1ccc(NC(=O)c2cc3c(s2)CCC3)cc1	FLuc modulator inconclusive (no result: SMN2 splice up)
O=C(CNC(=S)NC(=O)c1ccco1)c1ccccc1	NPC1 promoter act inconclusive, FLuc modulator 12µM
COc1cccc2cc(C(=O)NCc3ccccn3)c(=O)oc12	ELG1 genotox inconclusive, NPC1 promoter act inconclusive, FLuc modulator 10.7µM, Rab9 promoter act inconclusive
O=C(c1c[nH]c2ccccc12)N1CCOCC1	none
Cc1ccc(NC(=O)N[C@@H](CC(C)C)C(=O)O)c(C)c1	none (no result: SMN2 splice up)
Cc1cc(C)n(-c2nc3cc(Cl)ccc3nc2N2CCN(c3ccccc3F)CC2)n1	none (no result: ELG1 genotox, NPC1 promoter act, SMN2 splice up, Rab9 promoter act)
Cc1cc(N(C)C)ccc1N=Nc1ccc2ncccc2c1	ELG1 genotox 4.61µM, NPC1 promoter act 3.16µM, FLuc modulator 0.426µM, Rab9 promoter act 0.891µM (no result: SMN2 splice up)
C=CCn1c(C)cc(-c2csc(NC(=O)C3=COCCO3)n2)c1C	ELG1 genotox inconclusive, NPC1 promoter act 2.24µM, FLuc modulator 9.53µM, Rab9 promoter act 1.58µM (no result: SMN2 splice up)
O=S(=O)(c1ccccc1)N1c2cc(Cl)ccc2Oc2nc3ccccc3nc21	SMN2 splice up inconclusive, FLuc modulator 13µM
COc1cc(Cl)c(C)cc1NC(=O)c1cc2c(Cl)nc3ccc(C)cc3c2s1	none (no result: ELG1 genotox, NPC1 promoter act, Rab9 promoter act)
O=C(CSc1cnc2ccccc2n1)c1ccc(F)cc1	ELG1 genotox inconclusive, NPC1 promoter act 3.16µM, SMN2 splice up 11.2µM, FLuc modulator 4.78µM, Rab9 promoter act 3.16µM
CCc1ccc(CNCc2c(C(=O)O)c(C)n(Cc3c(F)cccc3Cl)c2C)cc1	none (no result: ELG1 genotox, NPC1 promoter act, Rab9 promoter act)
CCCOc1cccc(C(=O)N/N=C/c2coc3ccccc3c2=O)c1	none (no result: SMN2 splice up)

Source: PubChem
